Hits are enriched below; roughly 1.5% of the tested compounds scored in any of these assays.
BLM helicase inh – qHTS Assay for Inhibitors of Bloom's syndrome helicase (BLM). RecQ-like DNA helicase BLM (Homo sapiens), P54132. recombinant BLM DNA unwinding, fluorescence dequenching. Potency, µM (series often up to 56.1 µM), without a hit: at the highest dose activity change, negative = inhibition, most hits filed as inhibitors. 0.2% of 350,000 active. AID 2528, 2010;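 also: potency is read from the fitted curve at half-maximal effect; plate controls were vehicle for no effect and no enzyme for full effect; nearly all actives have a fitted effect of over 35% in size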
Target sequence (P54132 whole entry, looked up): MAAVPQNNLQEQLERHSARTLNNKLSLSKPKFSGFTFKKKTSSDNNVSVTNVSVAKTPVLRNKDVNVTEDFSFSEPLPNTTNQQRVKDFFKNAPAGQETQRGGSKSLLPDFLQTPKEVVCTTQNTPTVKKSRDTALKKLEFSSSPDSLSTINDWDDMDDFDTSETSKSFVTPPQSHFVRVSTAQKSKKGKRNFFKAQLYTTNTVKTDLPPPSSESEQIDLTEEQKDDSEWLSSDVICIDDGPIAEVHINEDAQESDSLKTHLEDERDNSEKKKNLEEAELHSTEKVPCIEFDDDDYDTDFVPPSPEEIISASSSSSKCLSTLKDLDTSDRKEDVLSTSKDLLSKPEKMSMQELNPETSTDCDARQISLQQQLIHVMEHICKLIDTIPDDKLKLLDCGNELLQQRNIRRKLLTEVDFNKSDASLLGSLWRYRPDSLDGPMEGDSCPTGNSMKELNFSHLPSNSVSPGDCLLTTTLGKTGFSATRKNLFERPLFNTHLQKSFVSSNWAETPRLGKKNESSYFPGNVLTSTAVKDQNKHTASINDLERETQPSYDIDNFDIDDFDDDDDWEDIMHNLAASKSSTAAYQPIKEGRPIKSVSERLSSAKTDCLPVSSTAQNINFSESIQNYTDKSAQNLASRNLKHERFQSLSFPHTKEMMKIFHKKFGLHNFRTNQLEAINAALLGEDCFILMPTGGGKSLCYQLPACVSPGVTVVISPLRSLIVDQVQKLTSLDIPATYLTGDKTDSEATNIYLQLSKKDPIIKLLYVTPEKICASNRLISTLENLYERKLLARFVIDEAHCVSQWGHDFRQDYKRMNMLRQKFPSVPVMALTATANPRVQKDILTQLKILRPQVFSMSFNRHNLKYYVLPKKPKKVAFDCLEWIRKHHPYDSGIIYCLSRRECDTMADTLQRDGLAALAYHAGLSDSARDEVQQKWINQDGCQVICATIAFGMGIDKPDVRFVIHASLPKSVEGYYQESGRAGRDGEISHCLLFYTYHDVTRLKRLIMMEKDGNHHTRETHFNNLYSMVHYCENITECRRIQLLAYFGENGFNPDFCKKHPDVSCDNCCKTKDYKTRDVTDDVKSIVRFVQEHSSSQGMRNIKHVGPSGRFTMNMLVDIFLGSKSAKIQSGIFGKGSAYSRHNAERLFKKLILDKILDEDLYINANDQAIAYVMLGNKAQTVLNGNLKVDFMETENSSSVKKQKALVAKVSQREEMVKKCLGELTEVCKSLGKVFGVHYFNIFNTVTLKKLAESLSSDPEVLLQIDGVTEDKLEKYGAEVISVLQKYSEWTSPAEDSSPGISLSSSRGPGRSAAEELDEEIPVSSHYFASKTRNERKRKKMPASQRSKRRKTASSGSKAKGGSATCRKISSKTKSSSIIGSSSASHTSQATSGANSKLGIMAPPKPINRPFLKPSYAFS
PI5P4K alpha inh – qHTS for Inhibitors of phosphatidylinositol 5-phosphate 4-kinase (PI5P4K) | 1.2% of 330,000 active | max response, % | PI5P4Kalpha enzyme, ADP-Glo luminescence, 60 min; hits give low values | Phosphatidylinositol 5-phosphate 4-kinase type-2 alpha (Homo sapiens), P48426; active = max response of -50% or lower; inconclusive = between -30% and -50%; inactive = -30% or higher; also: value at the top dose of about 77 µM
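Quantitative HTS of the MLSMR library against PI5P4Kalpha with substrate. ATP added last at 5 microM final; room temperature, 60 minutes. Remaining ATP depleted, ADP converted and read as luminescence.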
GCN5L2 inh – qHTS Assay for Inhibitors of GCN5L2; GCN5L2 HAT assay, ThioGlo1 CoA-SH fluorescence; 0.21% of 390,000 active; Potency, µM (series often up to 58.9 µM), inactives show at the highest dose activity change, negative = inhibition, actives largely listed as inhibitors; Histone acetyltransferase KAT2A (Homo sapiens), Q92830; also: potency is read from the fitted curve at half-maximal effect
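Enzyme at 20nM final was mixed with library compounds for 15 min at room temperature. Peptide H3(1-25) at 75uM, acetyl-CoA at 70uM and ThioGlo1 at 50uM were then added. Plates were read immediately and after 20 min (Ex340nm/Em540nm).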
FEN1 inhibitor – qHTS Assay for the Inhibitors of Human Flap endonuclease 1 (FEN1); Potency, µM (top dose mostly 114 µM), inactives show at the highest dose activity change, negative = inhibition, usual class: inhibitors; Recombinant FEN1 flap cleavage, fluorescence, 15 min; P39748; AID 588795, 2011; 0.35% of 390,000 active; also: potency is read from the fitted curve at half-maximal effect; nearly all actives have a fitted effect of over 65% in size
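Nuclease activity of 10 nM FEN1 was measured after 15 min of room-temperature exposure to titrated compounds, by adding 50 nM flap substrate and reading plates at 0 and 15 min.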
APEX1 inh – qHTS Assay for Inhibitors of the Human Apurinic/apyrimidinic Endonuclease 1 (APE1) | AID 2517, 2012 | recombinant APE1, TAMRA/BHQ-2 abasic DNA cleavage fluorescence | Potency, µM (highest dose often 65.8 µM), without a hit: at the highest dose activity change, negative = inhibition, most hits filed as inhibitors | DNA repair nuclease/redox regulator APEX1 (Homo sapiens), P27695 | 0.35% of 350,000 active;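 also: potency is read from the fitted curve at half-maximal effect; plate controls were vehicle for no effect and reference inhibitor for full effect; nearly all actives have a fitted effect of over 55% in size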
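Quantitative HTS: incision of a TAMRA/BHQ-2 double-stranded substrate bearing a tetrahydrofuran abasic site by 0.75 nM APE1 raises fluorescence. Substrate 50 nM final, added after 15 min compound preincubation at room temperature; progress as third-minus-first kinetic read difference.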
RECQ1 helicase – qHTS Assay for Inhibitors of RecQ-Like Dna Helicase 1 (RECQ1) | ATP-dependent DNA helicase Q1 (Homo sapiens), P46063 | RECQ1 DNA unwinding, red fluorescence kinetic read | Potency, µM (doses to about 57.3 µM), for inactives: at the top dose activity, negative = inhibition, hits mostly inhibitors | 0.54% of 240,000 active | AID 2549, 2010;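 also: potency is read from the fitted curve at half-maximal effect; plate controls were vehicle for no effect and no enzyme for full effect; nearly all actives have a fitted effect of over 30% in size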
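RECQ1T1 50 nM; forked duplex (20 bp + 30-nt ss tails) 200 nM, ATP 2 mM final; pH 8.0, 2 mM MgCl2, 2.5 ug/ml poly(dI-dC); 15 min compound preincubation; discontinuous kinetic read over 2 h at RT.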
An asterisk follows results filed as active; ! = a repeat was not active. Unless noted, calls follow the shape of the dose curve; as a rule, active = well fitted curve in the direction sought with a large enough effect; inconclusive = small, poorly fitted or top-dose-only effect, or another doubt; inactive = no such curve, though single readings can be large; an effect the other way counts as inactive or inconclusive. Unless noted, % is scaled to controls: 0 for no effect and ±100 for the full control effect.

`C=C1C[C@@]23CC[C@H]4[C@@](C)(CCC[C@@]4(C)C(=O)O)[C@@H]2CC[C@]1(O)C3` gave GCN5L2 inh -6.5%.
Screening CCNC(=S)N/N=C1\C(=O)c2cccc3cccc1c23 returned BLM helicase inh -10.2%, PI5P4K alpha inh -1.1, GCN5L2 inh -0.9%, FEN1 inhibitor -1.5%, APEX1 inh 10.2% and RECQ1 helicase inactive.
Screening Cc1cc(/C=C2\SC(=S)NC2=O)c(C)n1-c1ccccc1 returned BLM helicase inh -21.1%, PI5P4K alpha inh -82.6*, GCN5L2 inh -21.1%, FEN1 inhibitor -7.7%, APEX1 inh -0.3% and RECQ1 helicase -7.9%.
For COc1cc2c(cc1NS(=O)(=O)c1cccc(C#N)c1)n(C)c(=O)n2C the results were BLM helicase inh 2.4%, GCN5L2 inh 21.9% and FEN1 inhibitor -6.0%.
O=[N+]([O-])c1ccc(S(=O)(=O)Nc2nc(-c3ccccc3)cs2)cc1 was read as BLM helicase inh 2.0%, PI5P4K alpha inh 0.4, GCN5L2 inh -0.6%, FEN1 inhibitor 4.0% and APEX1 inh 6.2%.
CCN1CCCc2cc(CN(CCN3CCOCC3)C(=S)Nc3ccc(OC)cc3)ccc21 was read as BLM helicase inh 0.1%, PI5P4K alpha inh -0.6, GCN5L2 inh -6.2%, FEN1 inhibitor 15.4%, APEX1 inh 6.31µM* and RECQ1 helicase -5.8%.
For CCNc1nc(NCC)n2c(SCC(=O)Nc3ccc(OC(F)F)cc3)nnc2n1 the results were PI5P4K alpha inh -24.7, GCN5L2 inh -1.1%, FEN1 inhibitor 1.7% and APEX1 inh 10.6µM*.
Cc1cccc(C)c1NC(=O)CN1C(=O)S/C(=C\c2cccn2C)C1=O was read as BLM helicase inh -2.2%, GCN5L2 inh -7.1%, FEN1 inhibitor -1.0%, APEX1 inh 3.2% and RECQ1 helicase inactive.
For Cc1ccc(/C=N/NC(=O)C(=O)N/N=C/c2ccc(C)o2)o1 the results were BLM helicase inh -12.6%, PI5P4K alpha inh -0.1, GCN5L2 inh -8.8%, FEN1 inhibitor -13.5%, APEX1 inh 5.2% and RECQ1 helicase -15.5%.
Screening CCCCCCCCNCCS(=O)(=O)NCc1ccccc1 returned PI5P4K alpha inh 19.0 and FEN1 inhibitor inconclusive.
O=c1[nH]c(=O)c2nnc(N/N=C\c3ccc(O)cc3)nc2[nH]1 was read as BLM helicase inh -3.2%, PI5P4K alpha inh inconclusive, GCN5L2 inh -7.3%, FEN1 inhibitor 10.2%, APEX1 inh -1.7% and RECQ1 helicase -4.6%.
C/C(N)=C(/C#N)C(=O)CN1C(=O)NC(Cc2c[nH]c3ccccc23)C1=O (stereo not drawn) was read as BLM helicase inh -17.5%, PI5P4K alpha inh -66.3*, GCN5L2 inh 3.4%, FEN1 inhibitor 2.9% and APEX1 inh 15µM*.
Screening Oc1ccc(-c2csc(-c3cccnc3)n2)cc1O returned BLM helicase inh -13.9%, PI5P4K alpha inh -16.2, GCN5L2 inh -14.7%, FEN1 inhibitor -17.7%, APEX1 inh 15.8µM* and RECQ1 helicase -27.9%.
`O=C(N/N=C/c1cccnc1)c1cccc(S(=O)(=O)Nc2cccc(Cl)c2)c1` gave BLM helicase inh -5.6%, PI5P4K alpha inh 0.6, GCN5L2 inh -7.1%, FEN1 inhibitor -0.8%, APEX1 inh 0.8% and RECQ1 helicase -4.2%.
For O=C(O)c1ccc(N2C(=O)/C(=C/C=C/c3ccccc3)SC2=S)cc1 the results were BLM helicase inh 1.4%, PI5P4K alpha inh -26.4, GCN5L2 inh -2.4%, FEN1 inhibitor -7.0%, APEX1 inh 3.1% and RECQ1 helicase inactive.
For CCCCCNC(=O)C(c1ccc(OC)cc1)n1c(=O)c(-c2ccco2)nc2ccccc21 (stereo not drawn) the results were PI5P4K alpha inh -24.2.
`O=S(c1ccccc1O)S(=O)c1ccccc1O` (stereo not drawn) gave PI5P4K alpha inh -82.8* and FEN1 inhibitor inconclusive.

Source: PubChem BioAssay (National Center for Advancing Translational Sciences (NCATS))
